“And” between values parts separate entries of the source, which are not always exact repeats. Identical values can stand only once. Out of some 5,500 compounds screened, about 2,000 (36%) were called active. Not shown: some 18% with an inconclusive outcome. No stated cut-off is given here; in the data, active means normalized growth mostly below about 0.91 (no sharp cut-off); inconclusive means no clear call, values can overlap the other calls; inactive means mostly above about 0.92. This is one part of the list.
Assay: chemical genetic growth profiling, strain panel (AID 1159580);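 further: tested at 20 µM; growth read once vehicle control cultures reached saturation at 30 °C; 1 = growth at the plate median or of vehicle wells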
Conditions: S. cerevisiae deletion strains, growth OD

Measured: normalized growth

COc1cc2ccc(=O)oc2c2ccoc12
inactive: locus YAL021C, strain ccr4, stronger effect = lower value 0.941 | locus YAL030W, strain snc1, stronger effect = lower value 0.982 | locus YBL061C, strain skt5, stronger effect = lower value 0.999 | locus YBR021W, strain FUR4, stronger effect = lower value 1.04 | locus YBR023C, strain chs3, stronger effect = lower value 0.932 | locus YBR171W, strain sec66, stronger effect = lower value 0.984 | locus YBR229C, strain ROT2, stronger effect = lower value 0.998 | locus YBR279W, strain paf1, stronger effect = lower value 0.99 | locus YCL029C, strain bik1, stronger effect = lower value 0.982 | locus YCR088W, strain abp1, stronger effect = lower value 1.01 | locus YDL005C, strain med2, stronger effect = lower value 0.994 | locus YDL035C, strain GPR1, stronger effect = lower value 0.971 | locus YDL040C, strain nat1, stronger effect = lower value 1 | locus YDL074C, strain BRE1, stronger effect = lower value 0.85 | locus YDL101C, strain DUN1, stronger effect = lower value 0.94 | locus YDL134C, strain PPH21, stronger effect = lower value 0.964 | locus YDL185W, strain tfp1, stronger effect = lower value 0.937 | locus YDL192W, strain arf1, stronger effect = lower value 0.955 | locus YDR001C, strain nth1, stronger effect = lower value 0.994 | locus YDR069C, strain doa4, stronger effect = lower value 0.905 | locus YDR101C, strain arx1, stronger effect = lower value 0.985 | locus YDR137W, strain rgp1, stronger effect = lower value 1.03 | locus YDR162C, strain NBP2, stronger effect = lower value 0.974 | locus YDR318W, strain mcm21, stronger effect = lower value 0.965 | locus YDR388W, stronger effect = lower value 1 | locus YDR502C, strain sam2, stronger effect = lower value 0.958 | locus YEL037C, strain rad23, stronger effect = lower value 0.957 | locus YEL061C, strain CIN8 (second series), stronger effect = lower value 0.99 | locus YER016W, strain bim1, stronger effect = lower value 1 | locus YER110C, stronger effect = lower value 0.975 | locus YER111C, strain swi4, stronger effect = lower value 1 | locus YER155C, strain BEM2, stronger effect = lower value 1.02 | locus YER167W, strain BCK2, stronger effect = lower value 1.01 | locus YFR010W, strain ubp6, stronger effect = lower value 0.915 | locus YGL078C, strain dbp3, stronger effect = lower value 0.967 | locus YGL086W, strain mad1, stronger effect = lower value 0.969 | locus YGL167C, strain pmr1, stronger effect = lower value 0.998 | locus YGL227W, strain vid30, stronger effect = lower value 0.999 | locus YGL248W, strain PDE1, stronger effect = lower value 0.952 | locus YGR078C, strain PAC10, stronger effect = lower value 0.977 | locus YHR013C, strain ard1, stronger effect = lower value 0.953 | locus YHR030C, strain SLT2, stronger effect = lower value 1 and 0.986 | locus YHR079C, strain IRE1 (second series), stronger effect = lower value 0.961 | locus YHR079C, strain IRE1, stronger effect = lower value 1.02 | locus YHR094C, strain hxt1, stronger effect = lower value 0.996 | locus YHR129C, strain ARP1, stronger effect = lower value 1 | locus YIL066C, strain RNR3, stronger effect = lower value 1 | locus YIL073C, strain SPO22, stronger effect = lower value 0.957 | locus YIL125W, strain kgd1, stronger effect = lower value 1.01 | locus YIR030C, strain dcg1, stronger effect = lower value 0.993 | locus YJL092W, strain hpr5, stronger effect = lower value 0.973 | locus YJL095W, strain BCK1 (second series), stronger effect = lower value 0.937 | locus YJL095W, strain BCK1, stronger effect = lower value 0.906 and 0.992 | locus YJL134W, strain LCB3, stronger effect = lower value 1 | locus YJL154C, strain vps35, stronger effect = lower value 0.996 | locus YJL168C, strain set2, stronger effect = lower value 0.983 | locus YJL187C, strain SWE1 (second series), stronger effect = lower value 0.98 | locus YJR043C, strain POL32, stronger effect = lower value 0.921
active: locus YAL026C, strain drs2, stronger effect = lower value 0.859 | locus YBR009C, strain hhf1, stronger effect = lower value 0.777 | locus YBR231C, strain swc5, stronger effect = lower value 0.733 | locus YCL011C, strain gbp2, stronger effect = lower value 0.823 | locus YCL016C, strain dcc1, stronger effect = lower value 0.828 | locus YCL069W, strain vba3, stronger effect = lower value 0.915 | locus YDR159W, strain sac3, stronger effect = lower value 0.829 | locus YDR195W, strain ref2 1.3 [resistant] | locus YDR297W, strain sur2, stronger effect = lower value 0.903 | locus YDR334W, strain swr1, stronger effect = lower value 0.772 | locus YDR335W, strain msn5, stronger effect = lower value 0.896 | locus YDR392W, strain spt3, stronger effect = lower value 0.665 | locus YEL003W, strain gim4, stronger effect = lower value 0.818 | locus YER015W, strain faa2, stronger effect = lower value 0.92 | locus YER155C, strain BEM2 (second series), stronger effect = lower value 0.731 | locus YGL173C, strain kem1, stronger effect = lower value 0.862 | locus YGL240W, strain doc1, stronger effect = lower value 0.692 | locus YGL253W, strain hxk2, stronger effect = lower value 0.892 | locus YGR135W, strain pre9, stronger effect = lower value 0.893 | locus YGR252W, strain gcn5, stronger effect = lower value 0.76 | locus YHR027C, strain rpn1, stronger effect = lower value 0.881 | locus YHR142W, strain chs7, stronger effect = lower value 0.838 | locus YHR200W, strain rpn10, stronger effect = lower value 0.899 | locus YJL115W, strain asf1, stronger effect = lower value 0.883 | locus YJL129C, strain trk1, stronger effect = lower value 1.14 [resistant] | locus YJL164C, strain tpk1, stronger effect = lower value 0.902 | locus YJL166W, strain qcr8, stronger effect = lower value 0.826
